{
  "source": "PubChem BioAssay AID686978",
  "about": "(National Center for Advancing Translational Sciences (NCATS), 2013)",
  "note": "Values joined by “and” are separate entries in the source; they are usually repeats but may differ in a detail not shown here. Identical values can stand only once. Screen size: about 420,000 compounds; about 64,000 (15%) were called active. Another 27% or so got no clear call; they are omitted. The call rests on the fitted dose curve; in most records, active means well fitted inhibition curve with a large enough effect; inconclusive means small, poorly fitted or top-dose-only effect; inactive means flat fitted curve, though single readings scatter. Only a sample is shown. Some compounds were tested as several samples or in several runs, with calls that do not always agree.",
  "data": [
    {"assay": "qHTS for Inhibitors of human tyrosyl-DNA phosphodiesterase 1 (TDP1): qHTS in cells in absence of CPT; further: nearly all actives have a fitted effect of over 55% in size; further: potency means the concentration at half of the fitted maximal effect; on activity change, negative = growth inhibition: on the % scale 0 is the no-effect control and ±100 the full control effect", "conditions": "DT40 Tdp1-/- hTDP1 cells, no CPT, ATP luminescence, 48 h; activity change, negative = growth inhibition: at 46.2 µM (top of the series)", "how_it_was_run": "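Stably hTDP1-transfected Tdp1-null chicken DT40 cells were treated with library compounds minus camptothecin and grown for at least 48 hr at 37 °C, after which cellular ATP was quantified by luminescence.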", "values": [
      {"molecule": "COc1cccc(CNc2nc3nc4c(c(=O)n3[nH]2)CCC4)c1", "activity change, negative = growth inhibition": "-4.84% (inactive)"},
      {"molecule": "CCn1nc(C(=O)NNC(=O)C2CSC3(C)CCC(=O)N23)c2ccccc2c1=O", "note": "(stereo not given)", "activity change, negative = growth inhibition": "-9.61% (inactive)"},
      {"molecule": "Cc1nn(CCOc2ccccc2)c(=O)n1-c1ccccc1F", "activity change, negative = growth inhibition": "3.28% (inactive)"},
      {"molecule": "Cc1cc(C)cc(NC(=O)CSCc2cnn(-c3ccccc3)c2-n2cccc2)c1", "Potency": "10.3 µM (active)"},
      {"molecule": "CCOc1ccccc1NC(=O)NC1CCCCCCC1", "activity change, negative = growth inhibition": "7.99% (inactive)"},
      {"molecule": "COc1ccc(CNc2ncnc3ccccc23)cc1", "Potency": "0.651 µM (active)"},
      {"molecule": "CC(=O)Nc1ccc(NC(=O)CN2C(=O)COc3ccc(S(=O)(=O)N4CCCCC4)cc32)cc1", "activity change, negative = growth inhibition": "8.59% (inactive)"},
      {"molecule": "CCN1C(=O)C(CC(=O)Nc2cc(C)ccc2C)SC1=Nc1ccc(S(N)(=O)=O)cc1", "note": "(stereo not given)", "activity change, negative = growth inhibition": "-22.5% (inactive)"},
      {"molecule": "O=C(CC1C(=O)NCCN1CC(c1ccccc1)c1ccccc1)NCC1CCOCC1", "note": "(stereo not given)", "activity change, negative = growth inhibition": "-6.96% (inactive)"},
      {"molecule": "CCSCc1nc(N)nc(NCCc2ccccc2)n1", "activity change, negative = growth inhibition": "-4.87% (inactive)"},
      {"molecule": "Cc1cccn2c(=O)nc(SCC(=O)NCc3ccccc3Cl)nc12", "activity change, negative = growth inhibition": "-1.53% (inactive)"},
      {"molecule": "COc1ccc(/C=C/C(=O)c2cc(Br)ccc(=O)c2O)cc1", "Potency": "20.6 µM (active)"},
      {"molecule": "COCCn1c(=O)c(-c2cccs2)nc2cncnc21", "activity change, negative = growth inhibition": "-1.68% (inactive)"},
      {"molecule": "Cn1c(NCc2cccnc2)nc2cc(-c3ccc(F)cc3)sc2c1=O", "activity change, negative = growth inhibition": "-1.95% (inactive)"},
      {"molecule": "CN1CCc2nc(SC(C(=O)O)c3ccccc3)c(C#N)c(-c3cccs3)c2C1", "note": "(stereo not given)", "Potency": "inactive"},
      {"molecule": "CC(C)CC1C(=O)N(Cc2cn(Cc3ccco3)nn2)CCS(=O)(=O)N1Cc1ccc(-c2ccc(Cl)c(Cl)c2)cc1", "note": "(stereo not given)", "Potency": "20.6 µM (active)"},
      {"molecule": "CCc1ccc(CN(C)C(C)C(=O)Nc2ccc(S(=O)(=O)N3CCCC3)cc2)cc1", "note": "(stereo not given)", "Potency": "16.4 µM (active)"},
      {"molecule": "Cc1c(NC(=O)c2cc(=O)c3ccccc3o2)c(=O)n(-c2ccccc2)n1C", "activity change, negative = growth inhibition": "0.865% (inactive)"},
      {"molecule": "CCOC(=O)c1ccc(NC(=O)C2CC(=O)Nc3nc4ccccc4n32)cc1", "note": "(stereo not given)", "activity change, negative = growth inhibition": "-2.28% (inactive)"},
      {"molecule": "CCC(=O)N1CCc2cc(S(=O)(=O)CCC(=O)N3CCN(c4ccccc4F)CC3)ccc21", "activity change, negative = growth inhibition": "-0.867% (inactive)"},
      {"molecule": "O=C(Nc1ccn(Cc2ccccc2)n1)c1cccc(F)c1", "activity change, negative = growth inhibition": "-29.1% (inactive)"},
      {"molecule": "Cc1cc(C(=O)COC(=O)CCCN2C(=O)c3ccccc3C2=O)c(C)n1C", "activity change, negative = growth inhibition": "-6.94% (inactive)"},
      {"molecule": "Cn1nnc(NC(=O)CSc2ncn[nH]2)n1", "activity change, negative = growth inhibition": "-0.455% (inactive)"},
      {"molecule": "c1ccc(Cn2nnc3c(N4CCCCC4)ncnc32)cc1", "Potency": "8.91 µM (active)"},
      {"molecule": "CCNC(=O)C1CCCN(C(=O)c2ccc(OC)cc2OC)CC1", "note": "(stereo not given)", "activity change, negative = growth inhibition": "-2.02% (inactive)"},
      {"molecule": "CC1CN(Cc2ccccc2)C(=S)NC1=O", "note": "(stereo not given)", "activity change, negative = growth inhibition": "-1.83% (inactive)"},
      {"molecule": "COc1ccc(C#Cc2c(-c3ccc(OC)cc3)oc3ccc(-c4ccc5c(c4)OCO5)cc23)cc1", "activity change, negative = growth inhibition": "-5.09% (inactive)"},
      {"molecule": "CCc1ccc(NC(=O)CSc2nnc(-c3cnccn3)n2Cc2ccco2)cc1", "activity change, negative = growth inhibition": "-21.8% (inactive)"},
      {"molecule": "CCOC(=O)C1=CN(Cc2ccc(Br)cc2)S(=O)(=O)NC1C", "note": "(stereo not given)", "activity change, negative = growth inhibition": "-1.97% (inactive)"},
      {"molecule": "Cc1nnc2sc(-c3ccco3)nn12", "activity change, negative = growth inhibition": "3.77% (inactive)"},
      {"molecule": "COC(C/C=C/C(=O)[C@@H](C)OCc1ccccc1)OC", "Potency": "18.4 µM (active)"},
      {"molecule": "O=C(CSc1nnc(-c2ccccc2O)o1)NC1CCCCC1", "activity change, negative = growth inhibition": "-1.77% (inactive)"},
      {"molecule": "COc1ccc(N2CCN(C(=O)c3cccs3)CC2)cc1", "activity change, negative = growth inhibition": "-6.89% (inactive)"},
      {"molecule": "C[C@@H]1CC[C@]2(O[C@@H](CCO)C[C@H](O)[C@H]2O)O1", "activity change, negative = growth inhibition": "5.06% (inactive)"},
      {"molecule": "CC(=O)OCC(=O)[C@@]1(O)CCC2C3CCC4=CC(=O)CC[C@@]4(C)[C@]3(F)C(O)C[C@]21C", "note": "(stereo not given in full)", "activity change, negative = growth inhibition": "-2.28% (inactive)"},
      {"molecule": "CC(=O)O[C@]1(C(C)=O)CC[C@H]2[C@@H]3C=C(C)C4=CC(=O)CC[C@]4(C)[C@H]3CC[C@@]21C", "Potency": "inactive and 23.1 µM (active)"},
      {"molecule": "CCOC(=O)C1=CC[C@@H](c2ccccc2)N(S(=O)(=O)c2ccc(C)cc2)[C@H]1c1ccc(CC)cc1", "Potency": "16.4 µM (active)"},
      {"molecule": "COc1ccc(C(=O)NCC2CCCCC2)cc1S(=O)(=O)N1CCCC1", "activity change, negative = growth inhibition": "-8.77% (inactive)"},
      {"molecule": "Cc1ccccc1-c1nnc(SCC(=O)NCc2ccc3c(c2)OCO3)n1C", "activity change, negative = growth inhibition": "-2.12% (inactive)"},
      {"molecule": "CCNC(=O)N(CC)C[C@H]1N[C@@](CC)(C(=O)OC)[C@H]2C(=O)N(Cc3ccccc3)C(=O)[C@@H]12", "activity change, negative = growth inhibition": "30.1% (inactive)"},
      {"molecule": "CCOc1ccc(Cn2c(SCCCCC#N)nc3c2c(=O)n(C)c(=O)n3C)cc1OCC", "activity change, negative = growth inhibition": "-13.1% (inactive)"},
      {"molecule": "CC1Cc2cc(S(=O)(=O)CCC(=O)NCc3ccc(Cl)cc3)ccc2N1C(=O)C1CC1", "note": "(stereo not given)", "Potency": "4.61 µM (active)"},
      {"molecule": "CC(=O)NC1CCN(CC(=O)Nc2nccs2)CC1", "activity change, negative = growth inhibition": "8.15% (inactive)"},
      {"molecule": "CCOc1ccc(C2C(C(=O)O)c3ccccc3C(=O)N2CCN2CCOCC2)cc1", "note": "(stereo not given)", "activity change, negative = growth inhibition": "-4.91% (inactive)"},
      {"molecule": "C=CCNC(=O)COc1coc(CN2CCN(Cc3ccccc3)CC2)cc1=O", "activity change, negative = growth inhibition": "16.1% (inactive)"},
      {"molecule": "O=C(COC(=O)Cc1ccc(Br)cc1)Nc1c(F)c(F)c(F)c(F)c1F", "activity change, negative = growth inhibition": "14.3% (inactive)"},
      {"molecule": "CCN(C(=O)Cc1c(C(=O)O)n(CC)c2ccccc12)c1ccccc1C", "activity change, negative = growth inhibition": "-6.5% (inactive)"},
      {"molecule": "N=C(N)SCc1cccc2ccccc12", "Potency": "20.6 µM (active)"},
      {"molecule": "CCOC(=O)C(C)n1cnc2c(nnn2-c2cccc(OC)c2)c1=O", "note": "(stereo not given)", "activity change, negative = growth inhibition": "2.83% (inactive)"},
      {"molecule": "CCOc1ccc(N(C(=O)c2snc(C(N)=O)c2N)C(C(=O)NCC2CCCO2)c2c[nH]c3ccccc23)cc1", "note": "(stereo not given)", "Potency": "3.66 µM (active)"},
      {"molecule": "Cc1cccc(N2CCN(C(=O)c3cccc(S(=O)(=O)N4CCc5ccccc5C4)c3)CC2C)c1", "note": "(stereo not given)", "Potency": "7.31 µM (active)"},
      {"molecule": "CCc1nnc(NS(=O)(=O)c2ccc(NC(=S)NC(=O)c3cccs3)cc2)s1", "activity change, negative = growth inhibition": "-17.6% (inactive)"},
      {"molecule": "CC(C)C(=O)N1c2ccccc2NC2=C(C(=O)CCC2)C1c1ccc(N(C)C)cc1", "note": "(stereo not given)", "activity change, negative = growth inhibition": "-9.38% (inactive)"},
      {"molecule": "Cc1cccc(N2CCN(C(=O)c3cc4c(=O)[nH]c5ccccc5c4n3C)CC2)c1C", "Potency": "18.4 µM (active)"},
      {"molecule": "COCCNC(=O)CSc1nc2sccc2c(=O)n1-c1ccccc1", "activity change, negative = growth inhibition": "-14% (inactive)"},
      {"molecule": "N#Cc1cc2[nH]c(=O)c(=O)[nH]c2cc1[N+](=O)[O-]", "activity change, negative = growth inhibition": "9.21% (inactive)"},
      {"molecule": "CC(=O)c1cccc(NC(=O)c2cc(C)nn2-c2ccccc2)c1", "activity change, negative = growth inhibition": "-28.1% (inactive)"},
      {"molecule": "COc1ccc(NC(=O)COC(=O)Cn2c(C)nc3ccccc32)cc1OC", "activity change, negative = growth inhibition": "-18.9% (inactive)"},
      {"molecule": "COc1ccc(Br)cc1C1CC(=O)Nc2c1c(C)nn2-c1nc(C)cc(C)n1", "note": "(stereo not given)", "Potency": "18.4 µM (active)"},
      {"molecule": "O=C(CSc1nnc2ccc(-c3ccncc3)nn12)N1CCCCC1", "activity change, negative = growth inhibition": "13.2% (inactive)"},
      {"molecule": "CCCCOc1ccc(C(=O)NN2CCN(C)CC2)cc1", "activity change, negative = growth inhibition": "0.162% (inactive)"},
      {"molecule": "Cc1cc([N+](=O)[O-])c(NC2CCCCC2)c([N+](=O)[O-])c1", "activity change, negative = growth inhibition": "-10.4% (inactive)"},
      {"molecule": "OC[C@@H]1CN(Cc2cccs2)C[C@H](n2cnc3c(Nc4ccccc4)ncnc32)O1", "activity change, negative = growth inhibition": "-25.5% (inactive)"},
      {"molecule": "S=C1SCN(CCN2CCOCC2)CN1Cc1ccccc1", "Potency": "3.16 µM (active)"},
      {"molecule": "COc1ccc(CNS(=O)(=O)c2ccc(-c3cnc(C4CC4)o3)cc2)cc1", "Potency": "13 µM (active)"}
    ]}
  ]
}
